Most compounds without a hit are left out; they make up all but 17% or so of the library.
DT40 TDP1 no CPT – qHTS for Inhibitors of human tyrosyl-DNA phosphodiesterase 1 (TDP1): qHTS in cells in absence of CPT. DT40 Tdp1-/- hTDP1 cells, no CPT, ATP luminescence, 48 h. Potency, µM (highest dose often 46.2 µM), actives largely listed as inhibitors. 420,000 compounds, 15% hits. AID 686978, 2013; note: nearly all actives have a fitted effect of over 55% in size
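Camptothecin absent (DMSO only). Human TDP1-complemented DT40 knockout cells, 400 cells/well, 37 °C for minimum 48 hr; ATP measured via CellTiter-Glo, 30 min dark incubation, luminescence.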
TDP1 cell CPT – growth inhibition of DT40 Tdp1-/-;hTDP1 cells with camptothecin (screen for TDP1 inhibitors); Potency, µM (series often up to 46.2 µM), hits mostly inhibitors; chicken DT40 Tdp1-/-;hTDP1 cells + 20 nM CPT, ATP luminescence, 48 h; 420,000 compounds, 12% hits; AID 686979; note: nearly all actives have a fitted effect of over 55% in size
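Chicken DT40 Tdp1-/- cells stably complemented with human TDP1 were seeded at 400 cells/well in medium containing 20 nM camptothecin, exposed to pin-transferred compounds, and grown at 37 °C for at least 48 hr. Viability was read as ATP luminescence.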
ClpP mod – qHTS Assay for Activators of ClpP; ATP-dependent Clp protease proteolytic subunit (Bacillus subtilis (strain 168)), P80244; purified B. subtilis ClpP, FRET peptide cleavage, 20 min; Potency, µM (series often up to 57.5 µM); 340,000 compounds, 1.9% hits; active = well fitted falling curve with a large enough effect; inconclusive = small, poorly fitted or top-dose-only effect; inactive = no such curve, though single readings can be large or run the other way; note: the source files actives as falling curves though it sought activators and does not explain the sign; nearly all actives have a fitted effect of over 65% in size
Target sequence (P80244 whole entry, looked up): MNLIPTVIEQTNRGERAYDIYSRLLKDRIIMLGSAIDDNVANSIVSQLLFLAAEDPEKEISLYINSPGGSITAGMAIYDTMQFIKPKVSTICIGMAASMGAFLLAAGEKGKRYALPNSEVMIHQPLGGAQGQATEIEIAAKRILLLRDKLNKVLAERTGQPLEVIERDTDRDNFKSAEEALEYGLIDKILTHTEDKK
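Purified B. subtilis ClpP, 10 microg/mL final in Tris/HCl pH8 with KCl, BSA, glycerol and Tween-20, cleaved an Abz/nitrotyrosine-quenched decapeptide. Fluorescence (ex 320, em 430) was read at 0 and 20 min at room temperature. Delta was normalized to 5.8 microM ADEP and DMSO/no-enzyme controls.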
TDP1 block – TDP1 (human) enzyme inhibition; Q9NUW8; Potency, µM (doses to about 130 µM), usual class: inhibitors; recombinant TDP1, AlphaScreen DNA substrate cleavage; 350,000 compounds, 0.28% hits; note: nearly all actives have a fitted effect of over 40% in size
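Recombinant human Tdp1 (E. coli-expressed, 1 nM final) preincubated with compounds 15 min at room temperature, then 5'-biotin/3'-phosphotyrosine-FITC DNA substrate (15 nM final) added for 5 min. AlphaScreen beads (10 ug/ml final) added 10 min; cleavage lowers signal.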
Of the large screens only hits and unclear results are named; the others gave an inactive call. Unless noted, calls come from the whole dose curve; as a rule, active = well fitted curve in the direction sought with a large enough effect; inconclusive = small, poorly fitted or top-dose-only effect, or another doubt; inactive = no such curve, though single readings can be large; an effect the other way counts as inactive or inconclusive.

COc1ccc(C=O)c2[nH]c3c(Cl)ncnc3c12	DT40 TDP1 no CPT inconclusive (no result: TDP1 block)
COc1ccc(C2c3c(ncn(CCCc4ccccc4)c3=N)Oc3ccc4ccccc4c32)cc1OC (centres undefined)	none (no result: DT40 TDP1 no CPT, TDP1 cell CPT, ClpP mod)
COC(=O)c1ccc2c(=O)n(CCCCCC(=O)NCCc3ccc(Cl)cc3)c(=O)[nH]c2c1	DT40 TDP1 no CPT inconclusive
Fc1ccc(-n2nnnc2-c2cnc(-c3cccs3)nc2C(F)(F)F)cc1	DT40 TDP1 no CPT 4.6µM, TDP1 cell CPT 6.5µM, ClpP mod inconclusive
COc1cccc(-c2nn(C)c3sc(C(=O)NCc4ccc5c(c4)OCO5)cc23)c1	DT40 TDP1 no CPT inconclusive, TDP1 cell CPT 13µM
O=C(CCSc1ccccc1)Nc1ccc(OCc2ccccc2)cc1	none
CCOC(=O)c1cc2c(=O)n3ccccc3nc2n(Cc2ccco2)c1=NC(=O)c1ccc(Br)cc1	TDP1 cell CPT 18µM
Fc1ccc(-c2nc3ccc(Cl)cn3c2Cc2cccc(F)c2)cc1	DT40 TDP1 no CPT 23µM, TDP1 cell CPT inconclusive, ClpP mod inconclusive (no result: TDP1 block)
O=C1NN(c2ccc(F)cc2)C(=O)/C1=C/c1cccs1	none
Cc1ccc(C(=O)OCC(=O)Nc2ccc(C)c(S(=O)(=O)N3CCCCC3)c2)c(O)c1	none (no result: TDP1 block)
NC(=O)c1csc(C2OC(CO)C(O)C2O)n1 (centres undefined)	DT40 TDP1 no CPT 0.026µM, TDP1 cell CPT 0.046µM (no result: TDP1 block)
O=C(COC(=O)c1ccccc1O)NC12CC3CC(CC(C3)C1)C2	DT40 TDP1 no CPT 18.4µM, TDP1 cell CPT 11.6µM
Cc1cc(-n2c(C)cc(C(=O)CCl)c2C)no1	DT40 TDP1 no CPT 0.92µM, TDP1 cell CPT 1.2µM
Cc1ccc(Cn2cccc(NC(=O)NC3CCCCC3)c2=O)cc1	ClpP mod inconclusive
CCOC(=O)c1cc(-c2ccc(OC)cc2)n(CCC(=O)Nc2nc3ccc(OCC)cc3s2)c1C	DT40 TDP1 no CPT 9.2µM, TDP1 cell CPT 16µM
COc1ccc(/C=N/N2C(=O)CN(C(=O)c3ccccc3)C2c2ccc(OC)cc2)cc1 (centres undefined)	DT40 TDP1 no CPT inconclusive (no result: TDP1 block)
N=C1C(c2nc3ccccc3[nH]2)=C(O)CN1c1ccc(CC(=O)O)cc1	none
CCN(Cc1ccccc1)c1ccccc1	none
CCc1nc2ccc(C(=O)N3CCN(C)CC3)cn2c1N(CCC(C)C)CCN(C)C	none (no result: TDP1 block)
C/C(CCC(C)C)=N\Nc1cc(C)c2ccccc2n1	DT40 TDP1 no CPT 7.31µM, TDP1 cell CPT 10.3µM
CN(C)c1ccc(-c2cncnc2NCCN2CCOCC2)cc1	DT40 TDP1 no CPT 1.16µM, TDP1 cell CPT 0.92µM (no result: ClpP mod, TDP1 block)
Clc1ccc(-c2csc3ncnc(Sc4nnnn4-c4ccccc4)c23)cc1	DT40 TDP1 no CPT 2µM, TDP1 cell CPT 3.55µM (no result: TDP1 block)
COC(=O)C1=C(C)N(C)C(=O)/C1=C\c1ccco1	none
CC(=O)c1cc(-c2ccccc2)n(CC(=O)NC2CCCC2)c1C	none
Cc1ccc(NC(=O)C2CCN(S(=O)(=O)c3ccc4c(c3)NC(=O)C(C)S4)CC2)cc1Cl (centres undefined)	DT40 TDP1 no CPT 1.2µM, TDP1 cell CPT 1.3µM
O=c1c2cc(NC(=S)NC3CCN(Cc4ccccc4)CC3)ccc2nc2n1CCCCC2	DT40 TDP1 no CPT 15µM, TDP1 cell CPT inconclusive (no result: ClpP mod)
c1ccc(CNC2CC3CCC2C3)cc1 (centres undefined)	none (no result: ClpP mod, TDP1 block)
OC[C@@H]1CN(Cc2cccc(C(F)(F)F)c2)C[C@H](n2cnc3c(NCc4ccco4)ncnc32)O1	DT40 TDP1 no CPT inconclusive, TDP1 cell CPT 18µM (no result: TDP1 block)
O=c1c2c3c(sc2nc(NCCO)n1Cc1ccco1)CCCCC3	DT40 TDP1 no CPT inconclusive (no result: ClpP mod)
Cc1cc(C=NCCCO)c(C)n1-c1cc(Cl)ccc1Cl	none (no result: ClpP mod)
CCN(CC)c1ccc(NC(=O)C2CCN(S(=O)(=O)c3c(C)noc3/C=C/c3ccccc3F)CC2)c(C)c1	DT40 TDP1 no CPT 16µM, TDP1 cell CPT 21µM
CC(C)(C)n1nnnc1C(c1cccc(C#N)c1)N1CCCCCC1 (centres undefined)	DT40 TDP1 no CPT 16µM, TDP1 cell CPT inconclusive
COc1ccc(NC(=O)C2CCN(c3nc(-c4ccc(OC)cc4)no3)CC2)cc1	DT40 TDP1 no CPT inconclusive, TDP1 cell CPT inconclusive (no result: TDP1 block)
Cc1ccc(C(c2sc3nc(-c4ccco4)nn3c2O)N2CCC3(CC2)OCCO3)cc1 (centres undefined)	none
COCCNC(=O)CN(CCc1ccccc1)S(=O)(=O)c1ccc(OC)cc1	none
CCOC(=O)c1cc(-c2ccccc2)n(CCCC(=O)Nc2ccc(C)c(Cl)c2)c1C	DT40 TDP1 no CPT 23µM, TDP1 cell CPT inconclusive
CCCCOc1ccc2c(C)cc(=O)oc2c1OCCCC	DT40 TDP1 no CPT 25.9µM, TDP1 cell CPT 16.4µM
CCC(=O)N1CCc2cc(S(=O)(=O)CCC(=O)Nc3ccc(OC)cc3)ccc21	none
CC(=O)NC(c1ccccc1)c1nc(-c2ccc(F)c(Cl)c2)cs1 (centres undefined)	DT40 TDP1 no CPT inconclusive, TDP1 cell CPT inconclusive (no result: TDP1 block)
CC(=O)Nc1ccc(-c2ccnc3c2CC(C(=O)Nc2cccnc2)O3)cc1 (centres undefined)	DT40 TDP1 no CPT 3.66µM, TDP1 cell CPT 5.17µM (no result: TDP1 block)
COc1ccc(OCc2nc3ccccc3n2Cc2ccccc2Cl)cc1	DT40 TDP1 no CPT inconclusive, TDP1 cell CPT inconclusive (no result: TDP1 block)
COc1ccc(OC)c(S(=O)(=O)Nc2cccnc2)c1	none
Cc1occc1C(=O)N/N=C/c1ccccc1[N+](=O)[O-]	none (no result: ClpP mod)
Cc1ccn2cc(-c3cnoc3C)nc2c1	DT40 TDP1 no CPT inconclusive, TDP1 cell CPT inconclusive, ClpP mod 14µM
CC(C)OC(=O)c1cc2c(OC[C@@H](O)CNC(C)(C)C)cccc2[nH]1	none (no result: DT40 TDP1 no CPT, TDP1 cell CPT, ClpP mod)
CCc1ccc(C(=O)c2cnc3ccc(F)cc3c2S(=O)(=O)c2ccccc2)cc1	DT40 TDP1 no CPT 5.8µM, TDP1 cell CPT 5.2µM
COC(=O)c1cn([C@@H]2C[C@@H](C(=O)Nc3cccc(SC)c3)N(C3CCCC3)C2)nn1	none (no result: ClpP mod, TDP1 block)
CNc1cnc(-c2cccc(C(=O)N3CCOCC3)c2)cn1	none (no result: TDP1 block)
